40 compounds from PubChem BioAssay (NCI) can be followed below.

The structures appear in SMILES notation. About 83,000 compounds went through this panel and 20% of them were active in at least one assay; those are over-represented in the sample as a whole.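 Activity criterion: percent growth below 10, measured after cells in 96-well plates were exposed to a single compound concentration for 48 hours.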 Activity calls are given as the source filed them.

The test has as its system NCI/ADR-RES ovarian. The test is described as follows: NCI-60 one-dose screen, 48 h (100 = growth as untreated, 0 = no growth, -100 = all killed). Conditions: 10 µM. On the procedure: Growth inhibition of the NCI/ADR-RES human […] tumor cell line is measured as a screen for anti-cancer activity. Cells are grown in 96 well plates and exposed to the test compound for 48 hours. Compounds are tested at a single concentration, which is 10^-5 M for most compounds. The reported endpoint is percent growth (GI% or GIPRCNT), where numbers from 0 - 100% represent growth inhibition, and numbers from -100% - 0 represent cell death. For example, a value of 40 represents 60% growth inhibition. A value of 0 means no net growth occurred over the course of the experiment. A value of -40 indicates 40% of cells at the beginning of the experiment died by the end of the experiment. A value of -100 means all cells are dead at the end of the experiment.
NCI-60 Human Tumor Cell Lines Screen was performed using the standard one-dose NCI protocol, which is described in more detail at https://dtp.cancer.gov/discovery_development/nci-60/default.htm.
Compounds with GIPRCNT values below 10 were considered active. Activity score was based on GIPRCNT using the following formula: […]
Score is 0 for GIPRCNT values of 100 or above, 50 for GIPRCNT values of 0, and 100 for GIPRCNT values of -100.
For the compound `CC(=O)O[C@@]12CO[C@@H]1C[C@H](O)[C@@]1(C)C(=O)[C@H](O)C3=C(C)[C@@H](OC(=O)[C@H](O)[C@@H](NC(=O)OC(C)(C)C)c4ccccc4)C[C@@](O)([C@@H](OC(=O)c4ccccc4)C12)C3(C)C` (stereo not given in full), the growth was -21.2% (active).
The same measure for `CCN1CCN(CCC(=O)Nc2cccc(-n3cc(-c4ccncc4)c(-c4ccc(Cl)c(OC)c4)n3)c2)CC1`: 15.2% (inactive); for `C[N+]1(CCCCC[N+]2(C)CCCC2)CCCC1`: 75% (inactive).
As for `CCOC(=O)c1sc2ncnc(Nc3ccc4c(cnn4C(=O)Nc4ccc(C)c(Cl)c4)c3)c2c1C`, the figure is 105% (inactive); as for `CN(C)CCOc1cccc(NC2=C(Cl)C(=O)C(Nc3cccc(OCCN(C)C)c3)=C(Cl)C2=O)c1`, 57.2% (inactive); as for `CCOC(=O)c1cc(C(=O)c2cc(OC)c(OC)c(OC)c2)n2ccc(-c3cc[n+](CC(=O)c4cc(OC)c(OC)c(OC)c4)cc3)cc12`, 94.4% (inactive).
As for `Cc1c[nH]c(=O)n(Cc2nnc(CCC(=O)c3nc4ccccc4[nH]3)o2)c1=O`, the figure is 90.7% (inactive); as for `Cc1ccc(-n2nnnc2N)c(C)c1`, 105% (inactive); as for `C/C(=C/CCC(C)[C@@H]1CC[C@]2(C)C3=C(CC[C@@]12C)[C@@]1(C)CCC(=O)C(C)(C)[C@@H]1CC3)C(=O)O` (stereo not given in full), -52.8% (active).
Take `CC(C)(C)c1ccc(S(=O)(=O)N[C@H]2CC[C@H]3[C@@H]4CCc5cc(O)ccc5[C@H]4CC[C@]23C)cc1`: the growth is 46.4% (inactive).
The same measure for `S=c1cnc2ccccc2[nH]1`: 98.6% (inactive).
The same measure for `C=CCn1c(SCC(=O)Nc2ccc(C(=O)/C=C/c3cc(OC)c(OC)c(OC)c3)cc2)nnc1-c1cc(-c2ccc(Cl)cc2)nc2ccccc12`: 75.6% (inactive); for `CCCCC(CC)CN=C(N)NC(N)=NCCCCCCN=C(N)NC(N)=NCC(CC)CCCC` (stereo not given): 46.7% (inactive); for `COc1ccc2c(c1)CC=C1[C@@H]2CC[C@]2(C)C(=O)/C(=N/O)C[C@@H]12`: 90.3% (inactive).
The same measure for `COCCn1cc(-c2nc(-c3cccnc3)cs2)c2cc(F)ccc21`: 86% (inactive); for `O=C(CCl)Oc1ccc(OC(=O)CCl)cc1`: 79.4% (inactive); for `CN1CCN(C2=Nc3ccccc3Oc3ccc(Cl)cc32)CC1`: 98% (inactive).
For `CC(=O)COc1ccc(Cl)cc1Cl`, the growth is 111% (inactive).
As for `COc1cc2cc(Oc3ccc(NC(=O)c4cc(C(F)(F)F)cc(C(F)(F)F)c4)cc3)c(C)nc2cc1OC`, the figure is 46.3% (inactive).
As for `O=c1c(Br)ccc(Br)cc1Br`, the figure is -15.3% (active); as for `CCCCCOC(=O)Nc1nc(=O)n(C2O[C@H](C)[C@@H](O)[C@H]2O)cc1F` (stereo not given in full), 96.4% (inactive).
The same measure for `COC(=O)c1c[nH]c2cc(OC(C)C)c(OC(C)C)cc2c1=O`: 101% (inactive); for `OCC1OC2C(NC(=S)N2c2ccccc2)C(O)C1O` (stereo not given): 105% (inactive).
Regarding `Cc1ccc(S(=O)(=O)N/N=C2\CCCc3ccccc32)cc1`, the growth was 96.7% (inactive).
The same measure for `C/C=C/CSC(C)(C)C(=O)NC`: 108% (inactive); for `COc1ccc(/C(C#N)=C/c2cccc(OC)c2OC)cc1`: 53.3% (inactive).
As for `O=C(CNc1nnc(-c2cccnc2SCc2ccccc2)s1)Nc1nc(Cl)cc(Cl)n1`, the figure is 114% (inactive).
As for `CC[C@@H](C(=O)[C@@H](C)[C@@H](O)[C@H](C)[C@@H]1O[C@@H]([C@@H](CC)C(=O)N(CC)CC)CC[C@@H]1C)C1O[C@]2(C=CC(=O)[C@]3(CC[C@@](C)([C@H]4CC[C@](O)(CC)[C@H](C)O4)O3)O2)[C@H](C)C[C@@H]1C` (stereo not given in full), the figure is 10.5% (inactive).
For the compound `COc1cc(C(=O)/C(C)=C/c2c[nH]c3ccccc23)cc(OC)c1OC`, the growth was 5.38% (active).
The same measure for `OC(CCN1CCCC1)(c1ccccc1)C1CCCCC1` (stereo not given): 105% (inactive); for `O=C(CI)OCC(COC(=O)CI)OC(=O)CI`: 95.6% (inactive).
The same measure for `CC1=CC2C(C(O)CC3(C)C2CC(C)C32OCOC23COCO3)C2(C)C/C(=C/O)C(=O)C=C12` (stereo not given): 17.3% (inactive); for `C1CN(CC2CCC(CN3CCOCC3)O2)CCO1` (stereo not given): 101% (inactive); for `C=CCSC(CC)(CC)C(=O)NC`: 107% (inactive).
The same measure for `Oc1cccc(-c2nc3sccn3c2-c2ccncn2)c1`: 94% (inactive).
On to `Nc1nccc(OCCO)n1`, for which the growth is 103% (inactive).
As for `CN(C)CCCOc1cccc(NC2=C(Cl)C(=O)C(Nc3cccc(OCCCN(C)C)c3)=C(Cl)C2=O)c1`, the figure is 74.7% (inactive); as for `Cc1nn(-c2ccc(-c3ccc(OC(F)(F)F)cc3)cc2)c2nc(Cc3ccccc3)nc(N)c12`, 40.5% (inactive).
Consider `COc1ccc(C(=O)CSc2nc(-c3cc(OC)ccc3OC)cc(-c3ccc(OC)cc3)c2C#N)cc1`, for which the growth was 45.1% (inactive).
Take `C[C@@H](O)[C@H]1C(=O)N2C(C(=O)O)=C(SCCN=CN)C[C@H]12`: the growth was -13.9% (active).
